# Measurements as given in the supplement of paper PMC8728848.
# This excerpt belongs to a sample that is enriched for the strongest signals.
# B1: EfCBM33A (Enterococcus faecalis), Q838S1 (protein)
# chain: MKKSLLTIVLAFSFVLGGAALAPTVSEAHGYVASPGSRAFFGSSAGGNLNTNVGRAQWEPQSIEAPKNTFITGKLASAGVSGFEPLDEQTATRWHKTNITTGPLDITWNLTAQHRTASWDYYITKNGWNPNQPLDIKNFDKIASIDGKQEVPNKVVKQTINIPTDRKGYHVIYAVWGIGDTVNAFYQAIDVNIQ
# Experiments:
# Test in all cases: glycan array binding signal (z-score within array); higher = stronger binding
# Conditions in all cases: glycan notation: IUPAC condensed, linker removed
# [1] = target: GlcNAc(b1-3)[GlcNAc(b1-6)]GalNAc
# In short: (§1)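 From the Consortium for Functional Glycomics database, 3228 arrays were curated, keeping only those whose protein sequence was available. Binding is given as a within-array Z-score averaged across arrays sharing a protein sequence and across linkers. Negative Z-scores can be read as non-binding.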
# [2] = target: GlcNAc(b1-4)GlcNAc(b1-4)GlcNAc(b1-4)GlcNAc(b1-4)GlcNAc(b1-4)GlcNAc
# In short: as §1
# Kdn(a2-6)Gal(b1-4)GlcNAc = target: Kdn(a2-6)Gal(b1-4)GlcNAc
# In short: as §1
# [3] = target: Man(a1-2)Man(a1-2)Man(a1-3)Man
# In short: as §1
# [4] = target: Man(a1-2)Man(a1-3)[Man(a1-2)Man(a1-6)]Man
# In short: as §1
# [5] = target: Man(a1-3)[Man(a1-6)]Man(a1-6)[Man(a1-3)]Man(b1-4)GlcNAc(b1-4)GlcNAc
# In short: as §1
# MurNAc(b1-4)GlcNAc = target: MurNAc(b1-4)GlcNAc
# In short: as §1
# [6] = target: Neu5Ac(a2-3)Gal(b1-4)GlcNAc(b1-2)Man(a1-3)[GlcNAc(b1-4)][Neu5Ac(a2-3)Gal(b1-4)GlcNAc(b1-2)Man(a1-6)]Man(b1-4)GlcNAc(b1-4)GlcNAc
# In short: as §1
# [7] = target: Neu5Ac(a2-3)Gal(b1-4)GlcNAc(b1-3)Gal(b1-4)GlcNAc
# In short: as §1
# [8] = target: Neu5Ac(a2-3)Gal(b1-4)GlcNAc(b1-3)Gal(b1-4)GlcNAc(b1-3)[Neu5Ac(a2-3)Gal(b1-4)GlcNAc(b1-3)Gal(b1-4)GlcNAc(b1-6)]GalNAc
# In short: as §1
# [9] = target: Neu5Ac(a2-3)Gal(b1-4)GlcNAc(b1-3)[Neu5Ac(a2-3)Gal(b1-4)GlcNAc(b1-6)]GalNAc
# In short: as §1
# [10] = target: Neu5Ac(a2-3)Gal(b1-4)[Fuc(a1-3)]GlcNAc(b1-3)GalNAc
# In short: as §1
# [11] = target: Neu5Ac(a2-6)Gal(b1-4)GlcNAc(b1-2)Man(a1-3)Man(b1-4)GlcNAc(b1-4)GlcNAc
# In short: as §1
# [12] = target: Neu5Ac(a2-6)Gal(b1-4)GlcNAc(b1-2)Man(a1-3)[Gal(b1-4)GlcNAc(b1-2)Man(a1-6)]Man(b1-4)GlcNAc(b1-4)GlcNAc
# In short: as §1
# [13] = target: Neu5Ac(a2-6)Gal(b1-4)GlcNAc(b1-2)[Neu5Ac(a2-6)Gal(b1-4)GlcNAc(b1-4)]Man(a1-3)[GlcNAc(b1-4)][Neu5Ac(a2-6)Gal(b1-4)GlcNAc(b1-2)[Neu5Ac(a2-6)Gal(b1-4)GlcNAc(b1-6)]Man(a1-6)]Man(b1-4)GlcNAc(b1-4)GlcNAc
# In short: as §1
# [14] = target: Neu5Ac(a2-6)Gal(b1-4)GlcNAc(b1-2)[Neu5Ac(a2-6)Gal(b1-4)GlcNAc(b1-6)]Man(a1-6)[Neu5Ac(a2-6)Gal(b1-4)GlcNAc(b1-2)Man(a1-3)][GlcNAc(b1-4)]Man(b1-4)GlcNAc(b1-4)GlcNAc
# In short: as §1
# [15] = target: Neu5Ac(a2-6)Gal(b1-4)GlcNAc(b1-3)Gal(b1-4)GlcNAc
# In short: as §1
# [16] = target: Neu5Ac(a2-6)Gal(b1-4)GlcNAc(b1-3)Gal(b1-4)GlcNAc(b1-3)[Neu5Ac(a2-6)Gal(b1-4)GlcNAc(b1-3)Gal(b1-4)GlcNAc(b1-6)]GalNAc
# In short: as §1
# [17] = target: Neu5Ac(a2-6)Gal(b1-4)GlcNAc(b1-6)[Gal(b1-3)GlcNAc(b1-3)]Gal(b1-4)Glc
# In short: as §1
# [18] = target: Neu5Ac(a2-8)Neu5Ac(a2-8)Neu5Ac
# In short: as §1
# [19] = target: Neu5Gc(a2-8)Neu5Gc(a2-6)Gal(b1-4)GlcNAc
# In short: as §1
binder,measurement,setting,value
B1,glycan array binding signal (z-score),[1],-0.941
same,glycan array binding signal (z-score),[2],0.083
same,glycan array binding signal (z-score),Kdn(a2-6)Gal(b1-4)GlcNAc,0.328
same,glycan array binding signal (z-score),[3],-0.162
same,glycan array binding signal (z-score),[4],0.783
same,glycan array binding signal (z-score),[5],0.455
same,glycan array binding signal (z-score),MurNAc(b1-4)GlcNAc,0.631
same,glycan array binding signal (z-score),[6],0.122
same,glycan array binding signal (z-score),[7],-0.177
same,glycan array binding signal (z-score),[8],7.32
same,glycan array binding signal (z-score),[9],3.14
same,glycan array binding signal (z-score),[10],2.79
same,glycan array binding signal (z-score),[11],2.04
same,glycan array binding signal (z-score),[12],0.519
same,glycan array binding signal (z-score),[13],2.16
same,glycan array binding signal (z-score),[14],0.103
same,glycan array binding signal (z-score),[15],2.76
same,glycan array binding signal (z-score),[16],0.687
same,glycan array binding signal (z-score),[17],-0.451
same,glycan array binding signal (z-score),[18],0.016
same,glycan array binding signal (z-score),[19],-0.736
